# Results reported in PubChem BioAssay AID540308 (The Scripps Research Institute Molecular Screening Center, 2011).
# Among all 360,000 compounds or so, about 3,500 (0.97%) were called active. This is one part of a sample in which actives are shown more often than they occur. Unmarked numbers belong to inactive results.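 The calls were made as follows: active = activation above a per-plate cutoff, the mean activation of sample wells on that plate plus 3 SD (cut at about 8% in these data); inactive = the rest.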
# Biological target: Melanocortin receptor 4 (Homo sapiens) (UniProt P32245)
# Assay: MC4R agonists recruiting beta-arrestin, primary screen, cell-based, luminescence, agonist arm of biased-ligand search (AID 540308)
# Conditions: U2OS MC4R beta-arrestin complementation, at 8.9 µM, stronger effect = higher value, percent of melanotan II response, DMSO zero
# Sequence of Melanocortin receptor 4 (Homo sapiens) (P32245 whole entry, looked up): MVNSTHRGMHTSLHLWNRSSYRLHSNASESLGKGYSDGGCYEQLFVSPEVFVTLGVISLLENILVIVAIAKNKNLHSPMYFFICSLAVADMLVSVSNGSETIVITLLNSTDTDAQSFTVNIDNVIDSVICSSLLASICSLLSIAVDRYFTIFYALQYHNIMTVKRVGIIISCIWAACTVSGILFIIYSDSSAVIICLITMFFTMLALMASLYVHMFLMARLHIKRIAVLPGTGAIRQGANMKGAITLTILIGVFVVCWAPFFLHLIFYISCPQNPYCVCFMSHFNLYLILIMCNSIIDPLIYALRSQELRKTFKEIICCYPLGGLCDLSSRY
row,Compound,activation
1,CCCOC(=O)c1[nH]c2c(c1C)C(=O)CC(c1cccs1)C2 (stereo unspecified),-0.13%
2,CCCC(=O)N1CCC1(C)C(=O)NCc1ccc(C(C)C)cc1 (stereo unspecified),1.64%
3,NC(=O)C1CCN(C(=O)c2cn(-c3ccccc3)nc2-c2cccnc2)CC1,8.8% (active)
4,COc1cccc2sc(N(CCCN(C)C)C(=O)C(c3ccccc3)c3ccccc3)nc12,11.3% (active)
5,COc1ccc(OCC(=O)NNC(=O)C2CCC2)cc1,-1.99%
6,CN1CCC(CN)(N2CCN(c3ccccc3)CC2)CC1,0.54%
7,COc1cccc2cc(-c3cc(=O)oc4cc(C)c(O)cc34)oc12,1.6%
8,O=C(Nc1cccc(Cc2ccccc2)c1)Nc1ccc2nc([C@@H]3O[C@H](CO)[C@@H](O)[C@H](O)[C@H]3O)[nH]c2c1,-0.22%
9,CCCS(=O)(=O)NC(=O)C1(C)CCCN(C(=O)c2cc(C)on2)C1 (stereo unspecified),1.12%
10,COc1ccccc1CNC(=O)c1cc(-c2cc(F)ccc2OC)n[nH]1,1.31%
11,CCOC(=O)/C(C#N)=C/c1ccc(OCC(=O)Nc2ccccc2)c(OC)c1,8.67% (active)
12,COc1ccc(CNC(=O)c2ccc(-c3cccnc3)c3ccoc23)cc1OC,1.26%
13,OC[C@@H]1CN(C2CCCC2)C[C@H](n2cnc3c(NC4CCC4)ncnc32)O1,-0.37%
14,CCCCCCCCCCOC(=O)Cn1c(COc2cccc(OC)c2)[n+](C)c2ccccc21,21.1% (active)
15,Cc1ccc(Nc2nnc(SC(C)C(=O)NC3CC3)s2)cc1 (stereo unspecified),1.11%
16,O=C(N[C@@H](Cc1ccccc1)C(=O)OCc1ccccc1)c1nc[nH]c1C(=O)N[C@@H](Cc1ccccc1)C(=O)OCc1ccccc1,0.69%
17,Fc1ccccc1/C=N/Nc1cc(N2CCCCC2)ncn1,12.1% (active)
18,COc1ccc(-n2nnnc2-c2nc3ccccc3s2)cc1,9.47% (active)
19,Cc1ccc(C)c(N2CCN(S(=O)(=O)c3ccc4c(c3)oc(=O)n4C)CC2)c1,-1.63%
20,CCc1nc2ccc(C(=O)N(C)Cc3ccco3)cn2c1N(C)C(=O)Cc1ccccc1,-1.99%
21,COc1cccc(NC(=O)C2(C)CCN2Cc2ccccc2Cl)c1 (stereo unspecified),2.88%
22,COc1ccc(NC(=O)c2sc(=O)n(Cc3ccc(S(=O)(=O)N(C)C)cc3)c2C)cc1,-1.44%
23,O=C(CSc1nc2ccccc2c(=O)n1Cc1ccc(F)cc1)NCC1CCCO1 (stereo unspecified),-0.86%

row,Compound,activation
1,CCN1CCN(CCNC(=O)c2ccc3c(c2)NC(=O)/C(=C\c2cccc(Cl)c2)S3)CC1,-0.09%
2,CCc1cc2c(N3CCN(c4nnc(CC)s4)CC3)ncnc2s1,1%
3,O=C(CCCN1C(=O)/C(=C\c2ccco2)SC1=S)Nc1cccc2ccccc12,13.9% (active)
4,CN(C)C(=O)c1cccc(-c2cnc3c(NC=O)cc(-c4ccc(F)cc4)cn23)c1,11.3% (active)
5,Cc1nc2c(OCc3cccc(Cl)c3)cccn2c1N(C)CC1CC1,-0.13%
6,Cc1nc2nc(SCC(=O)Nc3cccc(F)c3)[nH]c2cc1Br,4.22%
7,COc1cccc(C(NC(C)=O)c2nc(-c3ccccc3OC)cs2)c1 (stereo unspecified),-0.26%
8,O=C(Nc1nc(-c2ccc(-c3ccccc3)cc2)cs1)c1cnccn1,25.9% (active)
9,CCOC(=O)N(C)c1c(CC)nc2c(OCc3ccccc3C(=O)OC)cccn12,-1.73%
10,OC[C@@H]1CN(Cc2ccc(F)cc2)C[C@H](n2cnc3c(NC4CCCC4)ncnc32)O1,-2.29%
11,CC(=O)NC(c1cccc(F)c1)c1nc(-c2cccc(F)c2)cs1 (stereo unspecified),0.2%
12,COc1ccc(N2CCN(C(=O)CCc3nc(-c4ccc(C)cc4)no3)CC2)cc1,-1.45%
13,CC(C)Nc1ncnc2c1ncn2[C@H]1CN(Cc2ccncc2)C[C@@H](CO)O1,2.39%
14,O=C(NC1CCCCCC1)c1cccnc1Sc1ccc(Cl)cc1,10.7% (active)
15,COc1cc(/C=C(\C#N)C(=O)Nc2ccc3ccccc3c2)c([N+](=O)[O-])cc1OC,20.1% (active)
16,O=C(CC(=O)N/N=C\c1cccc(Cl)c1Cl)NCc1ccccc1,-2.24%
17,CC1(C(=O)Nc2cccc3cccnc23)CCN1C(=O)CCC1CCCC1 (stereo unspecified),0.32%
18,CC(=O)Nc1cc(-c2ccccc2N(C)C)cn2c(-c3ccc(F)c(Cl)c3)cnc12,25.4% (active)
19,CC1(C(=O)NS(=O)(=O)c2cccs2)CCN1C(=O)Cc1ccc(-c2ccccc2)cc1 (stereo unspecified),1.02%
20,Cc1ccc(NC(=O)O/N=C/c2cccc([N+](=O)[O-])c2)cc1,-5.02%
21,c1cc(-c2ccc3[nH]ccc3c2)n2ccnc2c1,-0.92%
22,Cn1c(=O)c2cc(NC(=O)NCCc3cccs3)ccc2n1Cc1cccc(C(F)(F)F)c1,-0.26%
23,CC1(C(=O)NS(=O)(=O)Cc2cccc(Cl)c2)CCN1C(=O)Cc1ccc(Cl)cc1Cl (stereo unspecified),1.12%

row,Compound,activation
1,CCc1nc2ccc(C(=O)N3CCC(O)(Cc4ccccc4)CC3)cn2c1N(C)C(=O)Cc1ccccc1,-0.81%
2,COc1ccc(CC(=O)Nc2cc(S(=O)(=O)N3CCCCC3)ccc2N2CCN(C)CC2)cc1,-2.51%
3,CC(=O)Nc1ccc(-c2cn3cccnc3n2)cc1,-2.81%
4,N#C/C(=C\c1cccnc1)C(=O)Nc1ccc(SC(F)F)cc1,-1.77%
5,CCOc1cc(NC(=O)Nc2ccccc2)c(OCC)cc1NC(=O)CC,0.85%
6,CC1(C(=O)NS(=O)(=O)c2cccc(F)c2)CCN1C(=O)Cc1ccc(Cl)cc1Cl (stereo unspecified),-2.74%
7,Cc1ccc(O)c(NC(=S)NC(=O)COc2ccc(Br)cc2)c1,19.5% (active)
8,CCOC(=O)C1=C(CN2CCc3ccccc32)NC(=O)NC1c1ccc(Cl)cc1 (stereo unspecified),6.41%
9,N#CC(=C1CCCC1)c1nc(-c2ccc(Cl)cc2)cs1,-1.29%
10,CCc1ccc2c(c1)NC(=O)C2(C)Cc1ccc(OC(F)(F)F)cc1 (stereo unspecified),-0.4%
11,CC(C(=O)Nc1ccc(O)c(C(=O)O)c1)N1C(=O)/C(=C/c2cccs2)SC1=S (stereo unspecified),-1.84%
12,O=C(NNc1cc(Cl)ccc1Cl)c1cccnc1Cl,-2.02%
13,O=C(COC(=O)CNC(=O)c1ccco1)Nc1ccc(F)cc1,-0.58%
14,Cc1ccc(OCC(=O)Nc2ccc(NC(=O)c3cccs3)cc2)c(C)c1,2.63%
15,O=C(Nc1ccc(OCCO)cc1)c1csc([C@H]2C[C@H](O)[C@@H](CO)O2)n1,1.86%
16,CC(=O)Nc1ccc(-c2ccnc3c2CC(C(=O)NC(C)C)O3)cc1 (stereo unspecified),-1.59%
17,CCc1nc2c(OCC(N)=O)cccn2c1N(C)C(=O)c1ccc(OC)cc1,-1.44%
18,COC(=O)c1sccc1NN1C(=O)c2ccccc2C1=O,1.29%
19,COc1ccc(NC(=O)c2cc(-c3ccc(C)o3)nc3ccccc23)cc1,9.46% (active)
20,Cc1csc(NC(=O)c2ccc(-c3ccc(Cl)cc3Cl)o2)n1,12.6% (active)
21,CCCOc1ccc(F)cc1-c1cc(C(=O)NCc2ccc(F)cc2)[nH]n1,0.57%
22,CC(=O)N(CN1C(=O)C2CC=CCC2C1=O)c1cccc(Cl)c1 (stereo unspecified),-0.75%
23,CC(=O)c1ccc(Nc2nc(C(N)c3ccccc3)cs2)cc1 (stereo unspecified),1.43%

row,Compound,activation
1,CCc1nc2c(OCCOc3ccccc3)cccn2c1N(C=O)Cc1ccc(OC)cc1,-1.25%
2,O=C(CSc1ccccc1)Nc1nnc(/C=C/c2ccccc2)s1,10.9% (active)
3,COc1ccccc1NC(=O)Nc1nnc(Cc2ccc(F)cc2)s1,13.2% (active)
4,CNc1cc(-c2c(OC)cccc2OC)ncn1,0.41%
5,Cc1cc(O)ccc1-c1cc(C(=O)NCc2cc(C(F)(F)F)cc(C(F)(F)F)c2)[nH]n1,2.75%
6,COCCNc1nnc(SCC(=O)NNC(=O)c2ccco2)s1,-0.17%
7,N#Cc1ccccc1CN1C(=O)S/C(=C/c2cccn2-c2cccc(C(=O)O)c2)C1=O,1.23%
8,CC(=O)N1CCN(C(=O)c2cc(-c3ccc(C)o3)nc3ccccc23)CC1,-2.54%
9,O=C(Nc1ccc(S(=O)(=O)Nc2nccs2)cc1)c1cc(-c2ccncc2)nc2ccccc12,1.73%
10,COc1ccc(-c2[nH]ncc2/C=N/NC(=O)c2cc(Br)ccc2O)c(OC)c1,0.86%
11,CC(C)NC(=O)C1(C)CCCCCN1C(=O)c1ccc(-c2ccccc2)cc1 (stereo unspecified),-1.12%
12,CCNC(=S)Nc1ccc2c(c1)c(=O)n(C)n2Cc1ccc(Cl)cc1,-1.45%
13,Cn1c(Nc2ccc(F)cc2)nc2cc(-c3ccsc3)sc2c1=O,2.85%
14,COc1ccc(C(C)=O)cc1COc1ccc(Cl)c(C)c1,-1.85%
15,COc1ccc(CC(N)c2csc(NC(=O)Cc3ccccc3)n2)cc1 (stereo unspecified),-0.85%
16,COc1ccc(CNC(=O)c2nnn(CC(=O)Nc3cc(C)cc(C)c3)c2N)cc1,0.3%
17,Cc1ccc(-n2cc3ccc([N+](=O)[O-])cc3n2)cc1,16.1% (active)
18,NCCCNC(=S)NCCCN(Cc1ccc(Cl)cc1)c1ccc(Br)cn1,5.16%
19,COc1ccc(NC(=O)C2(C)Cc3c(-c4ccc(C(N)=O)cc4)ccnc3O2)cc1 (stereo unspecified),0.47%
20,COc1cccc(OC)c1C(=O)NC(=S)Nc1ccc(N2CCOCC2)c(Cl)c1,-1.34%
21,COc1ccc(-c2noc(C(C)NS(=O)(=O)c3ccc(NC(C)=O)cc3)n2)cc1 (stereo unspecified),-3.52%
22,CCN(CC)C(=O)C1CCCN(Cc2cccc(Cl)c2)C1 (stereo unspecified),-1.07%
